Test results published in PubChem BioAssay AID1159580 (chemical genetic matrix, 2015).
Among all 5,500 compounds or so, about 2,000 (36%) were called active. Inconclusive results (about 18%) are left out. Cut-off read from the data, not from the text of the source: active = normalized growth mostly below about 0.91 (no sharp cut-off); inconclusive = no clear call, values can overlap the other calls; inactive = mostly above about 0.92. Some of the results follow.

Test: chemical genetic growth profiling, strain panel (AID 1159580);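 note: tested at 20 µM; growth read once vehicle control cultures reached saturation at 30 °C; 1 = growth at the plate median or of vehicle wells; lower values mean less growth of the strain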
Settings: growth OD
[1] = S. cerevisiae deletion strains, locus YAL013W, strain DEP1, hits give low values
[2] = S. cerevisiae deletion strains, locus YGR078C, strain PAC10, hits give low values
[3] = S. cerevisiae deletion strains, locus YJR075W, strain HOC1, hits give low values
[4] = S. cerevisiae deletion strains, locus YMR263W, strain SAP30, hits give low values
[5] = S. cerevisiae deletion strains, locus YNL153C, strain GIM3, hits give low values
[6] = S. cerevisiae deletion strains, locus YNL322C, strain KRE1, hits give low values
[7] = S. cerevisiae deletion strains, locus YBR229C, strain ROT2, hits give low values
[8] = S. cerevisiae deletion strains, locus YCL061C, strain MRC1, hits give low values
[9] = S. cerevisiae deletion strains, locus YDL101C, strain DUN1, hits give low values
[10] = S. cerevisiae deletion strains, locus YDR150W, strain NUM1, hits give low values
[11] = S. cerevisiae deletion strains, locus YEL061C, strain CIN8, hits give low values
[12] = S. cerevisiae deletion strains, locus YHR030C, strain SLT2, hits give low values
[13] = S. cerevisiae deletion strains, locus YHR087W, strain rtc3, hits give low values
[14] = S. cerevisiae deletion strains, locus YJR043C, strain POL32, hits give low values
[15] = S. cerevisiae deletion strains, locus YLR039C, strain RIC1, hits give low values
[16] = S. cerevisiae deletion strains, locus YLR058C, strain SHM2 (second series), hits give low values
[17] = S. cerevisiae deletion strains, locus YLR085C, strain ARP6, hits give low values
[18] = S. cerevisiae deletion strains, locus YLR262C, strain YPT6, hits give low values
[19] = S. cerevisiae deletion strains, locus YML094W, strain GIM5, hits give low values
[20] = S. cerevisiae deletion strains, locus YMR219W, strain ESC1, hits give low values
[21] = S. cerevisiae deletion strains, locus YNL298W, strain CLA4 (second series), hits give low values
[22] = S. cerevisiae deletion strains, locus YNR030W, strain Alg12, hits give low values
[23] = S. cerevisiae deletion strains, locus YPL055C, strain LGE1, hits give low values
[24] = S. cerevisiae deletion strains, locus YPL241C, strain CIN2, hits give low values
[25] = S. cerevisiae deletion strains, locus YPR135W, strain CTF4, hits give low values
[26] = S. cerevisiae strains, strain wild type, hits give low values
[27] = S. cerevisiae deletion strains, locus YDL134C, strain PPH21, hits give low values
[28] = S. cerevisiae deletion strains, locus YJL187C, strain SWE1, hits give low values

Measured: normalized growth

COc1ccccc1N1CCN(CCCCNS(=O)(=O)c2cccc3c(N(C)C)cccc23)CC1
inactive: [1] 0.944 | S. cerevisiae deletion strains, locus YAL040C, strain CLN3, hits give low values 0.979 | S. cerevisiae deletion strains, locus YCL061C, strain MRC1 (second series), hits give low values 0.976 | S. cerevisiae deletion strains, locus YDR363W, strain ESC2, hits give low values 0.939 | S. cerevisiae deletion strains, locus YER002W, strain NOP16, hits give low values 0.999 | [2] 0.997 | [3] 0.955 | [4] 0.979 | S. cerevisiae deletion strains, locus YMR307W, strain GAS1, hits give low values 0.994 | [5] 0.989 | S. cerevisiae deletion strains, locus YNL175C, strain NOP13, hits give low values 1.02 | S. cerevisiae deletion strains, locus YNL197C, strain WHI3, hits give low values 0.99 | S. cerevisiae deletion strains, locus YNL224C, strain SQS1, hits give low values 1.04 | [6] 0.951 | S. cerevisiae deletion strains, locus YOR083W, strain WHI5 (second series), hits give low values 1.02

CCOC(=O)c1cnn(-c2ccc(N)cc2)c1C(F)(F)F
active: [12] 0.378 | [15] 0.429 | [17] 0.695 | [18] 0.472 | [19] 0.848
inactive: [1] 0.979 | [7] 0.992 | [8] 0.979 | [9] 0.992 | [10] 1.02 | [11] 0.918 | [2] 1.01 | [13] 1.02 | [14] 0.983 | [3] 1.04 | [16] 0.996 | [20] 0.99 | [4] 0.994 | [5] 0.984 | [21] 0.861 | [6] 1.01 | [22] 0.936 | [23] 0.91 | [24] 0.871 | [25] 0.797 | [26] 0.977

NNC(=O)c1cnn(-c2ccc(Cl)cc2)c1C(F)(F)F
inactive: [1] 0.992 | [7] 0.996 | [8] 0.983 | [9] 0.993 | [27] 1.03 | [10] 0.94 | [11] 0.998 | [2] 1.01 | [12] 0.976 | [13] 0.986 | [28] 1 | [14] 0.946 | [3] 1.01 | [15] 0.909 | [16] 1 | [17] 0.976 | [18] 1.01 | [19] 0.967 | [20] 0.998 | [4] 0.977 | [5] 1 | [21] 1.01 | [6] 1 | [22] 1.03 | S. cerevisiae deletion strains, locus YOL006C, strain TOP1, hits give low values 1.02 | [23] 0.883 | [24] 0.989 | [25] 0.916 | [26] 1.01

CCOC(=O)c1cnn(-c2ccc(F)cc2)c1N
inactive: [1] 0.99 | [7] 0.992 | [9] 0.984 | [27] 1 | [10] 0.866 | [11] 0.984 | [2] 0.998 | S. cerevisiae deletion strains, locus YGR229C, strain SMI1, hits give low values 0.987 | [12] 1.07 | [13] 0.967 | [28] 0.989 | [14] 0.994 | [3] 0.9 | [15] 1.04 | [16] 0.995 | [17] 0.919 | [18] 1.04 | [19] 0.938 | [20] 0.995 | [4] 0.991 | [5] 0.974 | [21] 0.966 | [6] 0.987 | [22] 0.973 | [23] 0.869 | [24] 1.06 | [25] 0.844 | [26] 0.993
